Activity calls are given as the source filed them.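 Rule for the calls: active = average half-effect concentration of 10 µM or less in every one of the four cell panels; inactive = the rest.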
Tested on: H9c2
Assay: cardiomyocyte survival under oxidative or metabolic stress – cell-based, panel, H9c2 and HL-1, H2O2, 2-deoxyglucose, ATP luminescence, SAR follow-up (AID 651642)
Details: H9c2/HL-1 cardiomyocyte H2O2 oxidative damage, mean of runs, with H2O2

Compound	outcome
COc1ccc2c(c1OC)C(=O)N1c3ccccc3C(=O)N(Cc3ccccc3)C21 (centres undefined)	inactive
COc1ccc2c(c1OC)C(=O)N1c3ccccc3C(=O)N(Cc3ccccc3F)C21 (centres undefined)	inactive
COc1ccc2c(c1OC)C(=O)N1c3ccccc3C(=O)N(Cc3cccc(C)c3)C21 (centres undefined)	inactive
COc1ccc2c(c1OC)C(=O)N1c3ccccc3C(=O)N(Cc3ccccn3)C21 (centres undefined)	inactive
COc1cc(-c2cc(C(=O)NCC(=O)Nc3cccc(C(C)=O)c3)c3ccccc3n2)cc(OC)c1OC	active
COc1ccc2c(c1OC)C(=O)N1c3ccccc3C(=O)N(Cc3ccncc3)C21 (centres undefined)	inactive
CCOC(=O)c1cccc(NC(=O)c2cc(-c3cc(OC)c(OC)c(OC)c3)nc3c(Cl)cccc23)c1	inactive
COc1cc(-c2cc(C(=O)NCC(=O)Nc3cccc(C(C)=O)c3)c3cccc(Cl)c3n2)cc(OC)c1OC	active
CCOC(=O)c1cccc(NC(=O)c2cc(-c3cc(OC)c(OC)c(OC)c3)nc3ccccc23)c1	inactive
COc1ccc2c(c1OC)C(=O)N1c3ccccc3C(=O)N(Cc3ccc(F)cc3)C21 (centres undefined)	inactive
COc1cc(-c2cc(C(=O)Nc3cccc(C#N)c3)c3ccccc3n2)cc(OC)c1OC	inactive
CCOC(=O)c1cccc(NC(=O)c2cc(-c3cc(OC)c(OC)c(OC)c3)nc3ccc(F)cc23)c1	inactive
COc1ccc2c(c1OC)C(=O)N1c3ccccc3C(=O)N(Cc3cccc(F)c3)C21 (centres undefined)	inactive
COc1cc(-c2cc(C(=O)NCC(=O)Nc3cccc(C(C)=O)c3)c3cc(C)ccc3n2)cc(OC)c1OC	inactive

— PubChem BioAssay AID651642 (Sanford-Burnham Center for Chemical Genomics, 2012)
